About 83,000 compounds went through this panel and 20% of them were active in at least one assay; those are over-represented in the sample as a whole.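 Cell lines were cultured in 96-well plates, exposed to a single compound concentration, and assessed for percent growth 48 hours later.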 Values without a mark were called inactive. Active and inactive are the calls of the source. Rule for the calls: active = growth percent below 10; inactive = the rest.

The test has as its system HL-60(TB) leukemia. The experiment in a line: NCI-60 one-dose screen, 48 h (100 = growth as untreated, 0 = no growth, -100 = all killed). To be noted: 10 µM unless noted.
On to `COc1cc(NC(C)CCCN)c2ncccc2c1Oc1ccc(Cl)cc1` (stereo unspecified), for which the growth was 94.8%.

Take `CCN(CC)CCCC(Nc1c2ccc(Cl)cc2nc2ccc(OC)cc12)c1ccc(F)cc1` (stereo unspecified): the growth was -37.5% (active).

As to `CN(C)C(=O)SC1=C(c2c(Cl)cccc2Cl)C(=O)c2ccccc21`, the growth was -35.7% (active).

On to `CC(=O)O[C@H]1[C@H](CC#CC#CC[C@@H]2C[C@]3(C)[C@H]4CC=C5[C@H]6[C@@H](C)[C@H](C)CC[C@]6(C(=O)NCCN(CCN)CCN)CC[C@@]5(C)[C@]4(C)CC[C@H]3C(C)(C)[C@H]2OC(C)=O)C[C@]2(C)[C@H]3CC=C4[C@H]5[C@@H](C)[C@H](C)CC[C@]5(C(=O)NCCN(CCN)CCN)CC[C@@]4(C)[C@]3(C)CC[C@H]2C1(C)C`, for which the growth was 34.2%.

As for `CC1c2ccccc2-c2ccccc2N1C` (stereo unspecified), the growth is 106%.

Regarding `COc1ccc(C2=NN(C(C)=O)C(c3cn(-c4ccccc4)nc3-c3ccc(Cl)cc3)C2)cc1` (stereo unspecified), the growth is 3.16% (active).

In the case of `COc1ccc2c(c1)C(=O)/C(=C/c1cccc(OCC(=O)c3ccc([N+](=O)[O-])cc3)c1)CO2`, the growth was -46.6% (active).

Turning to `C=COCCCCCCCCCCCCCCCCCC`, the growth was 73.8%.

Consider `Nc1cc2c(cc1Br)-c1cc(Cl)ccc1C2=O`, for which the growth was 83.8%.

As for `COc1cccc(-c2cc(-c3cc4ccccc4oc3=O)nc(N)n2)c1`, the growth is 101%.

For `CC(=O)O[C@]1(C)C[C@H](O)[C@]2(O)C=CO[C@H](O[C@@H]3O[C@H](CO)[C@@H](O)[C@H](O)[C@H]3O)[C@@H]21`, the growth was 92.5%.
